Experimental data from PubChem BioAssay (Tox21).
Inconclusive results are not listed. Entries that show only a call come without a potency. A number with no mark means an inactive call. Calls of active or inactive are those of the source. Unless noted, the call rests on the fitted dose curve; in most records, active means well fitted curve in the direction sought with a large enough effect in the repeat runs; inconclusive means weak or mixed curves; inactive means no such curve, though single readings can be large; an effect the other way counts as inactive or inconclusive.

Columns and labels:
[1] = qHTS assay to identify small molecule antagonists of the retinoid-related orphan receptor gamma (ROR-gamma) signaling pathway - cell viability counter screen (AID 1159520); further: nearly all actives have a fitted effect of over 50% in size; further: potency means the concentration at half of the fitted maximal effect
Outline: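 Tet-on ROR gamma CHO cells were given compounds for 2 hr, then doxycycline hyclate at 1 uM final, and incubated 16 hr at 37 C. Viability was measured as ATP content by CellTiter-Glo luminescence.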

[2] = target: Nuclear receptor ROR-gamma (Homo sapiens) (UniProt P51449); assay: qHTS assay to identify small molecule antagonists of the retinoid-related orphan receptor gamma (ROR-gamma) signaling pathway (AID 1159521; further: nearly all actives have a fitted effect of over 50% in size; further: potency means the concentration at half of the fitted maximal effect)
Outline: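 Readout: ONE-Glo luciferase luminescence, 30 min at room temperature. System: Tet-on RORγ CHO, RORE-LUC. Sequence: compound 2 h, doxycycline 1 uM final, 16 h at 37 C.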

[3] = qHTS assay to identify small molecule agonists of the AP-1 signaling pathway - cell viability counter screen (AID 1159525; calls by dose curve; further: nearly all actives have a fitted effect of over 55% in size; further: potency means the concentration at half of the fitted maximal effect)
Outline: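 Same-well cytotoxicity counter screen of the Tox21 10K library in ME-180 cells. The readout is ATP-dependent luminescence after 5 h compound treatment. Data are normalised to DMSO and tetra n-octyl ammonium bromide controls.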

[4] = qHTS assay to identify small molecule agonists of the RXR signaling pathway - cell viability counter screen (AID 1159529); further: nearly all actives have a fitted effect of over 50% in size; further: potency means the concentration at half of the fitted maximal effect
Outline: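 Tox21 10K compounds were tested for cytotoxicity against GeneBLAzer RXR-alpha HEK 293T cells grown in 2% charcoal-stripped FBS. Exposure lasted 16 hr at 37 C, 5% CO2; viability read by CellTiter-Glo luminescence.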

[5] = qHTS assay to identify small molecule antagonists of the retinoid acid receptor (RAR) signaling pathway - cell viability counter screen (AID 1159551); further: nearly all actives have a fitted effect of over 35% in size; further: potency means the concentration at half of the fitted maximal effect
Outline: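 C3RL4 RARE-luciferase line; cpds + retinol 1 uM final, 6 h, 37 C/5% CO2; CellTiter-Glo ATP luminescence, 30 min RT.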

[6] = qHTS assay to identify small molecule antagonists of the estrogen related receptor (ERR) signaling pathway from Tox21 library - cell viability counter screen (AID 1224834); further: nearly all actives have a fitted effect of over 30% in size; further: potency means the concentration at half of the fitted maximal effect
Outline: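 Multiplexed viability counter screen in ERR cells: 17.5 h compound exposure at 37 C, CellTiter-Fluor added, 30 min at 37 C/5% CO2, fluorescence read.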

[7] = qHTS assay to identify small molecule agonists of the constitutive androstane receptor (CAR) signaling pathway - cell viability counter screen (AID 1224836); further: nearly all actives have a fitted effect of over 45% in size; further: potency means the concentration at half of the fitted maximal effect
Outline: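 Fluorescence from CellTiter-Fluor indicates live cells after 23 h exposure. The human hepatoma line expresses hCAR and a CYP2B6-2.2kb reporter. Incubation medium contains 0.75 uM PK11195 (final).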

[8] = qHTS assay to identify small molecule antagonists of the constitutive androstane receptor (CAR) signaling pathway - cell viability counter screen (AID 1224837); further: nearly all actives have a fitted effect of over 45% in size; further: potency means the concentration at half of the fitted maximal effect
Outline: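 Read-out: CellTiter-Fluor fluorescence after 23 hr at 37 C/5% CO2. Cells: HepG2 double-stable for hCAR and CYP2B6-2.2kb. Compounds tested at 15 concentrations in the presence of CITCO, final concentration 50 nM.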

[9] = qHTS assay to identify small molecule antagonists of the vitamin D receptor (VDR) signaling pathway - cell viability counter screen (AID 743225); further: nearly all actives have a fitted effect of over 50% in size; further: potency means the concentration at half of the fitted maximal effect
Outline: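 Cytotoxicity toward the VDR-bla HEK 293T line was scored by ATP-based CellTiter-Glo luminescence, read in the wells already used for the beta-lactamase readout after 16 h compound treatment under 3 nM 1-alpha,25-dihydroxyvitamin D3 stimulation.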

[10] = target: Luciferin 4-monooxygenase (Photinus pyralis) (UniProt P08659); assay: qHTS assay to identify small molecule inhibitors of firefly luciferase (AID 1224835); further: nearly all actives have a fitted effect of over 25% in size; further: potency means the concentration at half of the fitted maximal effect
Outline: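 Biochemical qHTS: compounds run as interplate titrations against purified firefly enzyme, with D-luciferin and ATP each at its KM concentration. Light output recorded by CCD imaging.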

[11] = target: Retinoic acid receptor RXR-alpha (Homo sapiens) (UniProt P19793); assay: qHTS assay to identify small molecule agonists of the RXR signaling pathway (AID 1159527; calls by dose curve; further: nearly all actives have a fitted effect of over 35% in size)
Outline: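 Reporter activation is measured as beta-lactamase activity via FRET substrate cleavage (emission 460/530 nm) in HEK 293T cells expressing an RXR-alpha-driven bla construct, following 16 hr compound exposure at 37 C.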

[12] = qHTS assay to identify small molecule antagonists of the retinoic acid receptor (RAR) signaling pathway (AID 1159552; further: nearly all actives have a fitted effect of over 50% in size; further: potency means the concentration at half of the fitted maximal effect)
Outline: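 Overnight-plated C3RL4 reporter cells get compound, then retinol to 1 uM final; plates sit 6 hr at 37 C, 5% CO2. A luciferase reagent is added and light output recorded after 30 min at room temperature.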

[13] = qHTS assay to identify small molecule antagonists of the estrogen related receptor (ERR) signaling pathway - cell viability counter screen (AID 1224818); further: series mostly up to about 46 µM
Outline: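 Fluorescence from CellTiter-Fluor, read 30 min after reagent addition at 37 C, measured viability of ERR cells exposed to compounds for 17.5 h. Cells had settled 6 h before dosing.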

[14] = qHTS assay to identify small molecule agonists of the AP-1 signaling pathway (AID 1159526; calls by dose curve; further: potency means the concentration at half of the fitted maximal effect)
[15] = qHTS assay to identify small molecule agonists of the retinoic acid receptor (RAR) signaling pathway (AID 1159553); further: potency means the concentration at half of the fitted maximal effect
Outline: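 RARE-luc C3RL4 cells; overnight attachment 37 C/5% CO2; compound (DMSO) 6 hr; luciferase reagent, 30 min RT; luminescence read-out.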

Chain of Luciferin 4-monooxygenase (Photinus pyralis) (P08659 whole entry, looked up): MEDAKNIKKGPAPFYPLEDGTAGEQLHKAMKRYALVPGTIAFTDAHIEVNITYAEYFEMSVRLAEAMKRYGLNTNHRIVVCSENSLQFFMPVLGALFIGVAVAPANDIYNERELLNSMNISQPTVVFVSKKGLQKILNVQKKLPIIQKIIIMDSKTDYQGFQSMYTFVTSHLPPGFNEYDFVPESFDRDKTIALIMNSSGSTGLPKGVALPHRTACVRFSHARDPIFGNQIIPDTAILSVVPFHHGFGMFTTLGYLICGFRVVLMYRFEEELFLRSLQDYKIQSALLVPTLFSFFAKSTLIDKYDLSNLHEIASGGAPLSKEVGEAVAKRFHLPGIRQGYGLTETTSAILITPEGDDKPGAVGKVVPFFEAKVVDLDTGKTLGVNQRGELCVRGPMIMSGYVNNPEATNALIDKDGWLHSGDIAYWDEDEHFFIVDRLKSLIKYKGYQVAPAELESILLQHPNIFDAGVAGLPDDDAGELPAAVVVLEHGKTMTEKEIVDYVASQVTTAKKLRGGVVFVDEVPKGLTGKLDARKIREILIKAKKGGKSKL
Chain of Retinoic acid receptor RXR-alpha (Homo sapiens) (P19793 whole entry, looked up): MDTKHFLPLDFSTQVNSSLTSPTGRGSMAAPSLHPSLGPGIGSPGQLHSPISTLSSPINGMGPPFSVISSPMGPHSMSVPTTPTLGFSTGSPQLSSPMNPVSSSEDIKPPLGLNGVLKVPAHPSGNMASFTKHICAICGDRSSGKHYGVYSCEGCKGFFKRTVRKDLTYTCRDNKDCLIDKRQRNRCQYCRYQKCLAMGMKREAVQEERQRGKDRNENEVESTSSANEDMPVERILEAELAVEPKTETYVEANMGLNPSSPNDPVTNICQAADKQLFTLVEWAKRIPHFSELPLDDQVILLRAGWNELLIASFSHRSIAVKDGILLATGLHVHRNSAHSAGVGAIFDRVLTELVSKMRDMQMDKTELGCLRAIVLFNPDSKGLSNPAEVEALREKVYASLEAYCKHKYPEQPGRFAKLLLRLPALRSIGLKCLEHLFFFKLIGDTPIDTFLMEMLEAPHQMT

Compound | Potency [1] | Potency [2] | Potency [3] | Potency [4] | Potency [5] | Potency [6] | Potency [7] | Potency [8] | Potency [9] | Potency [10] | Potency [11] | Potency [12] | Potency [13] | Potency [14] | Potency [15]
O=C1C=CC(=O)N1c1cccc(N2C(=O)C=CC2=O)c1 | 12.2 µM (active) | 3.86 µM (active) | 13.8 µM (active) | 11 µM (active) | 21.7 µM (active) | 54.5 µM (active) | 61.1 µM (active) | 61.1 µM (active) |  |  |  |  |  |  | 
CCCCCN=C(N)N/N=C/c1c[nH]c2ccc(OC)cc12 | 26.6 µM (active) | 33.5 µM (active) | 23.9 µM (active) |  | 29.8 µM (active) | 26.6 µM (active) | 21.1 µM (active) | 18.8 µM (active) | 16.9 µM (active) | inactive |  |  |  |  | 
CC(C)=NNC(N)=S | inactive | inactive | inactive |  | inactive | inactive | inactive | inactive |  | inactive |  |  |  |  | 
[Cl][Eu]([Cl])[Cl] | inactive | inactive | inactive | inactive | inactive | inactive | inactive |  |  | 31.7 µM (active) | inactive |  |  |  | 
CN(C)CCOc1ccc(/C(=C(/CCCl)c2ccccc2)c2ccccc2)cc1 | 51 µM (active) | 22.8 µM (active) | 36.4 µM (active) | 18.3 µM (active) |  | 51 µM (active) |  |  | 12.9 µM (active) | inactive |  | 57.2 µM (active) |  |  | 
CCOC(=O)C1=NN(c2ccc(Cl)cc2Cl)C(C)(C(=O)OCC)C1 (stereo not given) | inactive | 30.6 µM (active) | inactive | inactive |  |  | inactive | inactive |  | inactive | inactive |  |  |  | 
O=C(Nc1ccccc1)c1cc(Cl)ccc1O | 24.3 µM (active) | 12.2 µM (active) | inactive |  | inactive | 15.4 µM (active) | 24.3 µM (active) |  | 12.3 µM (active) | 3.99 µM (active) |  |  |  |  | 
CCN(CC)c1ccc(N=Nc2ccccc2)cc1 | inactive | inactive | inactive | 19.5 µM (active) |  | 24.3 µM (active) |  |  |  | 0.502 µM (active) |  | inactive |  |  | 
O=C1CCC/C=C\CCCCCCCCCC1 | inactive | inactive | inactive |  | inactive | inactive | inactive | inactive | inactive | inactive |  |  |  |  | 
CC(=O)[C@]1(O)Cc2c(O)c3c(c(O)c2[C@@H](O[C@H]2C[C@H](N)[C@H](O)[C@H](C)O2)C1)C(=O)c1ccccc1C3=O | 26.6 µM (active) | inactive | inactive | inactive |  | 1.06 µM (active) | 2.66 µM (active) | 2.11 µM (active) | inactive |  |  | 0.298 µM (active) | inactive |  | 
C=Cc1ccc(O)c(OC)c1 | inactive | inactive | inactive | inactive | inactive | inactive | inactive | inactive |  | inactive | inactive |  |  |  | 
COc1cc([C@@H]2c3cc4c(cc3[C@@H](O[C@@H]3O[C@@H]5CO[C@@H](C)O[C@H]5[C@H](O)[C@H]3O)[C@H]3COC(=O)[C@H]23)OCO4)cc(OC)c1O | inactive | 27 µM (active) |  |  | inactive |  | inactive | inactive | inactive | inactive |  | 67.8 µM (active) |  |  | 
COCCC(=O)OC | inactive | inactive | inactive | inactive | inactive | inactive | inactive | inactive |  | inactive | inactive | inactive |  |  | 
COC(=O)c1ccc([N+](=O)[O-])cc1 | inactive |  | inactive | inactive |  | inactive | inactive | inactive |  | inactive | inactive | inactive |  | inactive | 
COc1cc(/C=C/C(=O)CC(=O)/C=C/c2ccc(O)c(OC)c2)ccc1O | 48.9 µM (active) | 61.5 µM (active) |  |  |  | 21.8 µM (active) |  |  | 49.3 µM (active) | 28.4 µM (active) |  | inactive |  |  | 9.75 µM (active)
Cc1cc(F)ccc1-c1cc(N2CC[C@@H](O)[C@H]2CO)ncc1N(C)C(=O)C(C)(C)c1cc(C(F)(F)F)cc(C(F)(F)F)c1 | 53.6 µM (active) |  | 17.1 µM (active) | 17.1 µM (active) | inactive | 42.6 µM (active) |  |  | 13.6 µM (active) | inactive |  |  |  |  | 
CCN(CC)c1ccc(C=O)c(O)c1 | inactive |  | inactive |  | inactive | inactive | inactive |  |  |  | inactive | inactive |  | inactive | 
Oc1ccc(C2(c3ccc(O)c(C4CCCCC4)c3)CCCCC2)cc1C1CCCCC1 | 24.3 µM (active) | 17.2 µM (active) |  |  |  | 61.1 µM (active) | 48.6 µM (active) | 27.3 µM (active) |  | inactive |  | 27.3 µM (active) |  |  | 
CCc1cccc(C)c1N(C(=O)CS(=O)(=O)O)C(C)COC (stereo not given) | inactive |  | inactive | inactive |  | inactive | inactive | inactive |  | inactive | inactive | inactive |  |  | 
O=C1CCCCCCCCCCCCCC1 |  | inactive | inactive | inactive | inactive | inactive | inactive | inactive | inactive | inactive | inactive | inactive |  | inactive | inactive
CCOC(=O)[C@H](O)[C@@H](O)C(=O)OCC | inactive |  | inactive |  | inactive | inactive | inactive |  |  | inactive | inactive | inactive |  | inactive | 
CO[Si](OC)(c1ccccc1)c1ccccc1 | inactive | 61.1 µM (active) |  |  |  | inactive | inactive | inactive |  | inactive |  |  |  |  | 
Nc1ccc(Oc2cccc(Oc3ccc(N)cc3)c2)cc1 | inactive |  | inactive | inactive | inactive |  | inactive | inactive |  | 35.6 µM (active) |  | 24.3 µM (active) |  | inactive | 
CC1(C)[C@H]2CC[C@]1(C)C(=O)C2 | inactive |  | inactive |  | inactive | inactive | inactive |  |  | inactive |  |  |  | 19.5 µM (active) | 
CCC(O)CO (stereo not given) | inactive |  | inactive | inactive | inactive | inactive | inactive | inactive |  | inactive | inactive |  |  | inactive | 
